Screens from PubChem BioAssay.
The list is not random: actives were taken first. Their share in the collection is about 18%.
DT40 TDP1 no CPT – qHTS for Inhibitors of human tyrosyl-DNA phosphodiesterase 1 (TDP1): qHTS in cells in absence of CPT | 15% of 420,000 active | DT40 Tdp1-/- hTDP1 cells, no CPT, ATP luminescence, 48 h | AID 686978, 2013 | Potency, µM (doses to about 46.2 µM), without a hit: at the highest dose activity change, negative = growth inhibition, hits mostly inhibitors; note: potency is the fitted concentration of half-maximal effect; nearly all actives have a fitted effect of over 55% in size
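Growth kinetics read by CellTiter-Glo luminescence after ≥48 hr at 37 °C. Cells: DT40 Tdp1-/- stably carrying human TDP1, 400 per well, compound exposure in the absence of CPT (DMSO vehicle).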
RORg inh – inhibitors of mouse ROR gamma transcriptional activity; P51450; Drosophila S2 Gal4-RORgamma UAS-luciferase reporter, 20 h; Potency, µM (series often up to 53.6 µM), without a hit: top-dose activity change, negative = inhibition, most hits filed as inhibitors; 5.4% of 310,000 active; AID 2551; note: potency is the fitted concentration of half-maximal effect; nearly all actives have a fitted effect of over 60% in size
Target sequence (P51450 whole entry, looked up, the tested form may be a part): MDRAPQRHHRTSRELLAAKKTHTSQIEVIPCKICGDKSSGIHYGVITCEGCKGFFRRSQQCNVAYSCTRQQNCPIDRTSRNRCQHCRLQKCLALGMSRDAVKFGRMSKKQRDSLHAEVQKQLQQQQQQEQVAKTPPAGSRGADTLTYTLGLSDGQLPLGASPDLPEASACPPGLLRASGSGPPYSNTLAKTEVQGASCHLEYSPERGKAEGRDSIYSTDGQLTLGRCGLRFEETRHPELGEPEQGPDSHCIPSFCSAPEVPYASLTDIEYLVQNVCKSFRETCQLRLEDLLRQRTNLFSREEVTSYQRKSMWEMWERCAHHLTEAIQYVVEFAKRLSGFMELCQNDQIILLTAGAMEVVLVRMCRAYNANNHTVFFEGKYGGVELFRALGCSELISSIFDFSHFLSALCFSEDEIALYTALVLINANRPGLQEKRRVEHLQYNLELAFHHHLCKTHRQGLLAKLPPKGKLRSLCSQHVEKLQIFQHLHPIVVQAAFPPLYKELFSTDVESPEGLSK
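Read-out: Photinus luciferase luminescence; inhibitors lower reporter signal. Insect Schneider cells with Gal4-ROR gamma fusion under metallothionein promoter, UAS reporter; 700 uM final copper sulfate induction, 20 hr, ambient temperature.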
Gal4-VP16 FLuc – Gal4-VP16 reporter inhibition counter-screen. Drosophila S2 Gal4-VP16 UAS-luciferase, luminescence, 20 h. Potency, µM (top dose mostly 53.6 µM), inactives show at the top dose activity, negative = inhibition, most hits filed as inhibitors. 3.5% of 310,000 active;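 note: Gal4-VP16 expression switched on by copper sulfate through the metallothionein promoter; potency is the fitted concentration of half-maximal effect; nearly all actives have a fitted effect of over 50% in size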
IL1B secr inh – blocks inflammasome-driven IL-1 beta release. THP-1 LPS/ATP IL-1B secretion, AlphaLISA, 16 h; active compounds read low. activity change, % at 57.5 µM. 4.7% of 360,000 active. AID 743279; in the data active = activity change below about -50%; inconclusive = mostly about -30% to -49%
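Secreted IL-1B measured by AlphaLISA bead assay after 16 h compound exposure of THP-1 cells; compounds (final up to 57.5 uM) added 1 h before LPS (250 ng/mL) and ATP (1.25 mM) stimulation; lower signal means less secretion.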
DT40 TDP1 CPT – DT40-hTDP1 cell growth loss with CPT; chicken DT40 Tdp1-/-;hTDP1 cells + 20 nM CPT, ATP luminescence, 48 h; 12% of 420,000 active; Potency, µM (titrated, usually from 46.2 µM), without a hit: at the top dose activity change, negative = growth inhibition, actives largely listed as inhibitors; note: potency is the fitted concentration of half-maximal effect; nearly all actives have a fitted effect of over 55% in size
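Chicken DT40 Tdp1-/- cells stably complemented with human TDP1 were seeded at 400 cells/well in medium containing 20 nM camptothecin, exposed to pin-transferred compounds, and grown at 37 °C for at least 48 hr. Viability was read as ATP luminescence.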
LDHA block – blocks human lactate dehydrogenase A; 0.15% of 480,000 active; activity change, % (values are at about 110 or 230 µM); purified LDHA, NADH/diaphorase-resazurin fluorescence; active compounds read low; in the data active = activity change below about -30%; inconclusive = mostly about -25% to -30%;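 note: plate controls were DMSO wells for no effect and wells without enzyme for full effect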
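Human LDH5 at 2 nM final in Tris HCl pH 7.4 with 0.06 mM NADH and 0.2 mM pyruvate, reacted 5 minutes at room temperature. Remaining NADH coupled via diaphorase/resazurin; resorufin fluorescence read at 0 and 20 minutes, normalized to enzyme-free and DMSO wells.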
An asterisk follows results filed as active; ? = inconclusive; / = no result given; ! = not active in a repeat; [ ] = remark or other dose. Unless noted, calls come from the whole dose curve; as a rule, active = well fitted curve in the direction sought with a large enough effect; inconclusive = small, poorly fitted or top-dose-only effect, or another doubt; inactive = no such curve, though single readings can be large; an effect the other way counts as inactive or inconclusive. Unless noted, % is set by controls: 0 for no effect and ±100 for the full control effect.

SMILES	DT40 TDP1 no CPT	RORg inh	Gal4-VP16 FLuc	IL1B secr inh	DT40 TDP1 CPT	LDHA block
Cc1cc(N/N=C/c2ccc(N(C)C)cc2)c2ccccc2n1	?	15.8µM*	?	-15.0	0.7%	-0.3
Cc1nc(-c2ccccc2)nc2[nH]ccc(=O)c12	-5.3%	37.6%	6.8%	41.1	13.4%	-5.1
Cc1ccc(NC(=O)COc2coc(CN3CCc4ccccc43)cc2=O)cc1Cl	14.6µM*	/	/	-6.0	23.1µM*	-3.7
O=c1cc(-c2ccc(O)cc2)oc2ccccc12	?	9.8%	0.4%	5.3	?	-4.6
COc1ccc(NS(=O)(=O)c2cccc(C(=O)Nc3ccc4oc(C)nc4c3)c2)cc1	/	/	/	/	/	-0.5
CC(=O)c1ccc(NC(=O)CSc2nnc(C(C)N3C(=O)COc4ccccc43)n2C)cc1 (stereo unspecified)	/	/	/	/	/	-0.5
O=C(O)CN(/C=C/C(=O)C(F)(F)F)CC(=O)O	/	/	/	/	/	-7.6
O=C(CCNS(=O)(=O)c1ccc2[nH]c(=O)ccc2c1)N1CCN(c2ccc(Cl)cc2)CC1	/	/	/	/	/	1.0
CCCCN(Cc1ccccc1)c1ccc(NS(=O)(=O)c2cccc(F)c2)cc1C(=O)O	/	/	/	/	/	0.4
NC1=C(Br)C(=O)c2ncccc2C1=O	1.64µM*	/	/	-97.6*	0.651µM*	40.7
COc1ccc(-c2cc3c(=O)n(CC(=O)NCc4ccc(C)cc4)ncn3n2)cc1	6.51µM*	-16.4%	5.6%	16.7	7.31µM*	-3.4
Cc1cccc(-n2c(SCC(=O)NCc3ccc4c(c3)OCO4)nc3ccccc3c2=O)c1	?	?	25.5%	-15.8	?	-12.9
Cc1ccc(S(=O)(=O)NCCc2ccc(S(N)(=O)=O)cc2)c(C)c1	/	/	/	/	/	-2.3
COC(=O)CC1=NN(c2ccccc2)C(=O)/C1=C\c1ccc(OC)cc1	?	24.7%	-1.0%	-23.0	20.6µM*	-2.7
COc1ccc(-c2c(-c3ccccc3OC)sc3ccccc23)cc1C=O	18.4µM*	/	/	20.2	?	-3.0
O=C(Nc1ccc(N2CCN(C(=O)c3cccs3)CC2)cc1)c1cccc(F)c1	20.6µM*	?	5.2%	-88.6*	16.4µM*	-3.8
OCCN(CCO)c1nc(N2CCCCC2)c2nc(N(CCO)CCO)nc(N3CCCCC3)c2n1	14.6µM*!	?	-13.6%	-18.2	4.55µM*	4.3
COc1ccc(C(CNC(=O)c2oc3ccc(C)cc3c2C)N2CCOCC2)cc1 (stereo unspecified)	-94.4%	/	/	/	23.1µM*	-3.6
CCOC(=O)Cc1csc(NC(=S)NC(=O)c2ccccc2Br)n1	-18.2%	5.62µM*	3.98µM*	19.1	-4.1%	-6.9
COc1ccc(-c2oc3c(c2C#CC(C)(C)O)C(OC)CCC3)cc1 (stereo unspecified)	16.4µM*	/	/	-59.2*	?	-0.5
COc1cc(CN2CC(=O)N(c3cccc(Cl)c3C)C2=S)cc(OC)c1OC	?	16.6%	0.1%	-5.2	23.1µM*	1.9
O=C(c1cccs1)N1CCN(Cc2ccncc2)CC1	4.7%	-3.4%	-9.1%	-4.5	-11.8%	-33.3*
COc1ccc(-c2cc(=O)c3c(OC)c(OC)c(OC)c(OC)c3o2)cc1OC	20.6µM*	?	-1.6%	-25.8	20.6µM*	0.3
CCCCN(c1nc2ccccc2nc1Cl)S(=O)(=O)c1ccc(C)cc1	9.2µM*	-34.6%	2.51µM*	7.6	20.6µM*	-5.2
Cc1nc2sc3c(c2c2nc(C(=O)NCC(C)C)nn12)CC(C)(C)OC3	/	/	/	/	/	3.7
SMILES	DT40 TDP1 no CPT	RORg inh	Gal4-VP16 FLuc	IL1B secr inh	DT40 TDP1 CPT	LDHA block
CNC(=O)c1c(NC(=O)c2ccco2)sc(C)c1C	-10.8%	/	/	?	8.6%	-2.4
COc1ccc(-n2c(NNC(C)=O)nc3sc4c(c3c2=O)CCCC4)cc1	4.11µM*	-1.2%	-0.1%	-16.3	3.26µM*	-10.8
CCOC(=O)N1CCC(NC(=O)C2CCCN(Cc3nc(-c4ccc(CC)cc4)oc3C)C2)CC1 (stereo unspecified)	1.46µM*	17.2%	?	-9.0	2.91µM*	0.0
CCOC(OCC)c1nc(N)[nH]c(=O)c1CCCCc1ccccc1	16.4µM*	/	/	36.2	23.1µM*	4.3
COc1ccc(-c2cc3c(=O)n(CC(=O)NCCCN4CCN(Cc5ccccc5)CC4)ncn3n2)cc1	5.17µM*	-16.2%	-8.6%	15.6	9.2µM*	-4.7
COc1ccc2c(=O)c(-c3cnn(-c4ccccc4)c3)c(C(F)(F)F)oc2c1	/	/	/	/	/	1.5
COc1ccc(OC)c(/C=C/C(=O)OC2(C(F)(F)F)C(=O)Nc3c2ccc2ccccc32)c1 (stereo unspecified)	/	/	/	/	/	14.8
CCCc1cc(C(=O)NC2CCCCC2)no1	11.7%	-5.3%	3.4%	-29.9	-18.7%	-7.4
CN(C)c1ccc(N=Nc2ccc(/C=C/c3ccnc4ccccc34)cc2)cc1	17.8µM*	/	/	/	?	6.2
O=C(c1cc(-c2ccccc2Cl)nc2ccccc12)N1CCN(c2ccccc2O)CC1	?	/	/	-70.3*	18.4µM*	-3.0
Cc1cccc2c(/C=C/c3ccc(N(C)C)cc3)ccnc12	?	/	/	/	?	-2.2
Cc1nn(-c2ccccc2)c(Cl)c1C1C(C#N)=C(N)OC2=C1C(=O)CC(C)(C)C2 (stereo unspecified)	?	0.4%	9.7%	34.2	?	-2.5
CC=C1OC(n2cnc3c(N)ncnc32)C(O)C1O (stereo unspecified)	?	/	/	21.3	?	-7.7
Cc1ccc(C(NC(=O)C2CCN(Cc3ccc(Cl)c(Cl)c3)CC2)c2ccccn2)cc1 (stereo unspecified)	1.3µM*	/	/	/	?	0.4
CCOC(=O)[C@]12CCCC=C1N(Cc1ccc(Cl)cc1Cl)C(=O)[C@H](CC(=O)NCCc1ccccc1OC)C2	23.1µM*	/	/	0.0	?	2.3
Cc1cccc(/C=C/c2onc(C)c2S(=O)(=O)N2CCC(C(=O)NC(C)(C)C)CC2)c1	?	10.8%	2.5%	3.2	?	-4.7
CCOc1nc2ccccc2nc1N1CCC(C(=O)NCc2cccc(C)c2)CC1	/	/	/	/	/	2.0
CCN(CC)S(=O)(=O)c1ccc(Oc2ccccc2)c(NC(=O)c2cnccn2)c1	/	/	/	/	/	6.6
COc1ccc(NC(=O)c2cc3c(=O)n(Cc4cccs4)ccc3nc2C)cc1	?	/	/	/	?	-2.2
Cc1ccc(S(=O)(=O)Nc2cnc3ccccc3c2)cc1	?	3.6%	?	29.6	?	-0.6
Cc1ccc(C2N(C)c3ccccc3-c3nc4ccccc4n32)o1 (stereo unspecified)	-21.5%	10µM*	-16.1%	-19.1	-8.5%	-5.7
CCC(=O)N1CCN(c2c(Cl)cccc2[N+](=O)[O-])CC1	?	-17.4%	12.4%	-4.2	?	-3.2
COc1cccc(CN(C(=O)c2sc3cc(C)ccc3c2Cl)C2CCS(=O)(=O)C2)c1 (stereo unspecified)	/	/	/	/	/	4.2
